According to PubChem BioAssay (NCI):
About 83,000 compounds went through this panel and 20% of them were active in at least one assay; those are over-represented in the sample as a whole.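 For each line, cells grew in 96-well plates with the test compound present at a single concentration for 48 hours.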 The source made the active and inactive calls. Rule for the calls: active = growth percent below 10; inactive = the rest.

What was measured:
Assay in all cases: NCI-60 one-dose screen, 48 h (100 = growth as untreated, 0 = no growth, -100 = all killed)
Conditions in all cases: 10 µM
[1] = tested on: SK-MEL-2 melanoma
[2] = tested on: EKVX NSCLC
[3] = tested on: SN12C renal
[4] = tested on: UO-31 renal
[5] = tested on: TK-10 renal
[6] = tested on: ACHN renal
[7] = tested on: CAKI-1 renal
[8] = tested on: A498 renal
[9] = tested on: CCRF-CEM leukemia
[10] = tested on: MOLT-4 leukemia

Measured: growth

Cc1nc(Nc2nc(C)c3ccc(OCCN4CCOCC4)cc3n2)[nH]c(=O)c1C
inactive: [5] 17.6%
active: [1] -90.3% | [2] -3.4% | [3] -10.4% | [4] -63.8% | [6] -50.2% | [7] -38.4% | [8] -79% | [9] -7.55% | [10] 1.13%

COc1ccc2c3nc4cc(C)c(C)cc4nc3n(CCN(C)C)c2c1
inactive: [2] 12.6% | [5] 15.6% | [8] 65.4% | [9] 20.1%
active: [1] -4.58% | [3] -15.6% | [4] -67.2% | [6] -64% | [7] -67.5% | [10] 4.84%

COc1ccc(CCN2C(=O)/C(=C/c3csc(C#N)n3)SC2=S)cc1OC
inactive: [1] 85.6% | [2] 79.8% | [3] 31.8% | [4] 15.5% | [7] 25.3% | [8] 80%
active: [5] 1.31% | [6] 8.31% | [10] -10.7%

CN1CCN(c2ccc(Nc3nc(NCCCNC(=O)C4CCCCC4)c4sccc4n3)cc2)CC1
inactive: [1] 102% | [2] 67.3% | [3] 70.6% | [4] 62.4% | [5] 99.4% | [6] 36.2% | [8] 144% | [9] 18%

CCOC(=O)C1=C(N)N(c2ccccc2)C2=C(C(=O)CC(C)(C)C2)C1c1ccc(Cl)cc1 (configuration not stated)
active: [10] 1.54%
inactive: [1] 30.2% | [2] 27.7% | [3] 64.2% | [4] 29% | [5] 80.4% | [6] 22.3% | [7] 50.2% | [8] 67.2% | [9] 15.4%

O=C(Nc1ccc(I)cc1F)c1cc(-c2ccc(F)cc2F)ccc1O
inactive: [5] 19.9%
active: [1] -39.9% | [2] 0.815% | [3] -4.86% | [4] -0.556% | [6] -5.83% | [7] -21% | [8] -21.3% | [9] 7.55% | [10] -0.655%

COc1ccc(/C(CSc2nnc(-c3c[nH]c4ccccc34)n2-c2ccccc2)=N/O)cc1
inactive: [2] 15.1% | [3] 45.8% | [4] 18.2% | [5] 42.7% | [6] 22.3% | [7] 20.1% | [8] 69.8% | [9] 16.5% | [10] 16.7%
active: [1] 5.87%

C#Cc1ccc(S(=O)(=O)Nc2cccc(-c3csc(NC(C)=O)n3)c2)cc1
active: [4] -81.1%
inactive: [1] 81.5% | [2] 57.9% | [3] 79% | [5] 81.7% | [6] 82.6% | [8] 96% | [9] 49.5%

Brc1ccc(N/N=C/c2c[nH]c3ccccc23)nc1
inactive: [1] 83.6% | [2] 24.4% | [3] 15.3% | [5] 70% | [6] 27.5% | [7] 25.9% | [8] 43% | [10] 18%
active: [4] 2.76% | [9] 6.57%

O=C(Nc1cc(Cl)cc(Cl)c1)Nc1cc(Cl)cc(Cl)c1
active: [1] -48.4% | [2] -12% | [3] -34.3% | [4] -8.17% | [5] 0.158% | [6] -19.4% | [7] -32.4% | [8] -18.3% | [9] -33.5% | [10] -36.2%

COc1ccc(CCN2C(=O)/C(=C/c3csc(C#N)n3)SC2=S)cc1
inactive: [2] 20% | [5] 13.3% | [8] 61.4%
active: [1] -0.186% | [3] -38.2% | [4] -43.9% | [6] 4.4% | [7] -0.602% | [10] -11.2%

C=C[C@H]1[C@H](O[C@@H]2OC(CO)[C@@H](O)[C@H](O)C2OC(=O)c2c(O)cc(O)cc2-c2cccc(O)c2)OC=C2C(=O)OCC[C@H]21 (some centres not stated)
inactive: [1] 106% | [2] 93.8% | [3] 102% | [4] 89.3% | [5] 102% | [6] 105% | [8] 106% | [9] 106%

O=C1Nc2ccc(Cl)cc2/C1=C/c1ccc(OCc2ccccn2)cc1
inactive: [1] 111% | [2] 65.7% | [3] 44.5% | [4] 59.6% | [5] 90.1% | [6] 57% | [7] 61.6% | [8] 45.1% | [9] 83.2% | [10] 46.8%

COc1ccc(C(=O)NC(=S)N2CCN(c3ncnc4c3cnn4-c3ccccc3)CC2)cc1
inactive: [1] 57.6% | [2] 81.4% | [3] 46% | [4] 69% | [5] 101% | [6] 64.3% | [7] 28.1% | [8] 115% | [10] 58.2%

Nc1nnc(-c2c[nH]c3ncccc23)c(-c2c[nH]c3ccc(Br)cc23)n1
inactive: [1] 23.7% | [2] 53.1% | [3] 45.2% | [4] 35.6% | [5] 44.9% | [6] 35.1% | [7] 23.1% | [8] 48.4% | [9] 39.8% | [10] 12.7%

O=C(Cn1nc(-c2ccccc2)ccc1=O)NNC(=S)NC1CCCCC1
inactive: [1] 109% | [2] 98.6% | [3] 101% | [4] 81.2% | [5] 109% | [6] 102% | [7] 98.6% | [8] 121% | [9] 103% | [10] 106%

O=c1oc2ccc(-c3ccc(F)cc3F)cc2c(=O)n1-c1ccc(F)cc1
inactive: [5] 20.5%
active: [1] -61.5% | [2] 4.34% | [3] -13.3% | [4] -3.9% | [6] -12.7% | [7] -24.1% | [8] -17.2% | [9] 1.33% | [10] -32.1%

COc1ccc(/C=C/C(=O)c2ccc(S(=O)(=O)NCCNc3nc(Nc4ccc(F)cc4)nc(N(C)C)n3)cc2)cc1
active: [10] 9.26%
inactive: [1] 74.7% | [2] 34.1% | [3] 14.5% | [4] 14% | [5] 70.3% | [6] 16.2% | [7] 27.4% | [8] 47.9% | [9] 16%

CC(=O)C1=C(C)NC(SCC(=O)Nc2ccc(S(=O)(=O)Nc3cc(C)on3)cc2)=NC1c1ccccc1 (configuration not stated)
inactive: [1] 119% | [2] 101% | [3] 111% | [4] 89.2% | [5] 112% | [6] 106% | [7] 99.8% | [8] 109% | [9] 98% | [10] 109%

Cc1ccc(NCC(=O)Nn2c(COc3ccccc3)nc3ccccc3c2=O)cc1
inactive: [1] 87.2% | [2] 84.6% | [3] 40.4% | [4] 80.8% | [5] 86.9% | [6] 72.8% | [7] 44.3% | [8] 91.9% | [9] 101% | [10] 106%

C/C(=C\CC/C=C(\C)CC/C=C(\C)CC[C@@H](O)C(C)(C)O)CC/C=C(\C)CC[C@@H](O)C(C)(C)O
active: [10] 0.465%
inactive: [1] 52.1% | [2] 34.5% | [3] 12% | [4] 30.5% | [5] 64.6% | [6] 37.5% | [7] 47.4% | [8] 73.6%

CNCc1cccc2c1OCCCCCC[C@@](C)(O)CC1(CC1)S(=O)(=O)c1ccc(cc1)-c1cnc(N)c(n1)C(=O)N2
active: [1] -98.7% | [2] -97.4% | [3] -93.9% | [4] -96.8% | [5] -92% | [6] -100% | [7] -94.6% | [8] -94.5% | [9] -6.39% | [10] -44.5%

O=C(NO)c1ccc(CN2CCN(c3nc(-c4ccccc4)c4ccccc4n3)CC2)cc1
inactive: [1] 67.4% | [2] 16% | [3] 15.9% | [5] 19.7% | [8] 61.4% | [9] 12% | [10] 22.9%
active: [4] -11.6% | [6] 4.08% | [7] 6.42%

O=C(CN1CCN(c2ncnc3c2cnn3-c2ccccc2)CC1)Nc1nncs1
inactive: [1] 28% | [8] 49%
active: [2] -44.8% | [3] -54.7% | [4] -97.2% | [5] -56.5% | [6] -87.5% | [7] -95.7% | [10] 3.73%

CCOC(=O)C1NN(c2ccc(S(N)(=O)=O)cc2)c2nc3nc(-c4cccs4)cc(-c4cccs4)c3c(=O)n21 (configuration not stated)
inactive: [1] 101% | [2] 91.8% | [3] 90.2% | [4] 82.9% | [5] 100% | [6] 64.9% | [7] 59.1% | [8] 120% | [10] 78.7%

COC(=O)C(Cc1ccc(O)c(O)c1)NC(=O)C(CSC/C=C(\C)CCCC(C)CCCC(C)CCCC(C)C)NC(C)=O (configuration not stated)
inactive: [1] 74.5% | [2] 47% | [3] 26.3% | [4] 43.7% | [5] 45.3% | [6] 31.4% | [7] 28.4% | [8] 102%
active: [10] 7.78%

COc1ccc(-c2cc(C(=O)N=Nc3c(O)[nH]c4ccccc34)c3ccccc3n2)cc1
active: [2] -12.7% | [3] -38.8% | [6] -64.2% | [7] -58.8%
inactive: [1] 64.9% | [4] 24.5% | [5] 19.2% | [8] 112% | [9] 49% | [10] 45.1%
